High-throughput results (PubChem BioAssay)
A3G deaminase: APOBEC3G DNA deaminase inhibitors, primary screen, biochemical, fluorescence, single-stranded DNA substrate, uHTS; 0.28% of 330,000 active; recombinant A3G, ssDNA deamination FAM/TAMRA fluorescence; AID 493012, 2011; inhibition, % at 20 µM;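 active means inhibition of at least 40% at 20 µM, with no more than 30% in the related APOBEC3A deaminase screen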;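 further: plate controls were DMSO wells with A3G for no effect and wells lacking A3G enzyme for full effect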
aDG glyco act: activators of alpha-DG glycosylation, primary screen, uHTS, Pro5-aDG cells, AlphaScreen | 0.22% of 360,000 active | AID 624168, 2012 | activation, % at 10 µM | alpha-DG glycosylation AlphaScreen (IIH6); 0% Pro5, 100% B10-LARGE cell signal;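 active means activation of at least 8% versus controls, or a plate z-score of at least 8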;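 further: Pro5 are CHO cells carrying HIG-tagged alpha-DG that lacks glycosylation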
rCAG RNA binder: binders of r(CAG) RNA repeats, primary screen, biochemical, fluorescence; 1.3% of 370,000 active; r(CAG) RNA repeat, TO-PRO-1 dye displacement fluorescence; AID 651821, 2012; inhibition, % at 3 µM;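 active means inhibition above the plate cutoff, the mean of all test compounds on that plate plus 3 SD, cut at about 35% in these data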;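 further: 0% = DMSO alone and 100% = 100 µM mitoxantrone as full dye displacement; higher means more dye released from RNA so lower well fluorescence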
ALR inh: inhibitors of human ALR sulfhydryl oxidase, primary screen, biochemical, H2O2 detection, HRP-luminol luminescence, single point; FAD-linked sulfhydryl oxidase ALR (Homo sapiens), P55789; purified ALR, DTT oxidation; AID 485317, 2010; inhibition, % (no concentration beside the values); 3.8% of 290,000 active;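 active means mean replicate inhibition above about 79%, with every replicate also reaching it, limit read from the data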
Target sequence (P55789 whole entry, looked up): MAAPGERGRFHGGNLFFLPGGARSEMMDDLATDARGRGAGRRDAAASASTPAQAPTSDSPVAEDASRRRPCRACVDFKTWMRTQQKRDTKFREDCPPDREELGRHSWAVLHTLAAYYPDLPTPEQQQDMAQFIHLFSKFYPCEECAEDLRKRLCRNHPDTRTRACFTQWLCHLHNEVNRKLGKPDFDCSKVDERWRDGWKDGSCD
APOBEC3A inh: APOBEC3A ssDNA deaminase inhibitors, primary screen, selectivity assay for APOBEC3G inhibitor project, biochemical, FAM/TAMRA oligo cleavage fluorescence; DNA dC->dU-editing enzyme APOBEC-3A (Homo sapiens), P31941; recombinant A3A, FAM/TAMRA ssDNA deamination fluorescence; inhibition, % at 20 µM; 0.41% of 330,000 active; AID 493011, 2011;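 active means at least 40% inhibition at 20 µM here, with at most 30% in a related deaminase screen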;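 further: plate controls were A3A with DMSO for no effect and wells lacking A3A enzyme for full effect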
Target sequence (P31941 whole entry, looked up): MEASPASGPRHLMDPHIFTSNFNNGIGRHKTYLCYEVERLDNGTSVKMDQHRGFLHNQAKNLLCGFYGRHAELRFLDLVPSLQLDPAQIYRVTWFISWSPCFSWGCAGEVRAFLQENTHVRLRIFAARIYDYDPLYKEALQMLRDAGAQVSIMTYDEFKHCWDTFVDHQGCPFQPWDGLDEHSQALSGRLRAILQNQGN
PHOSPHO1 block: PubChem AID 1565; recombinant PHOSPHO1, absorbance phosphatase assay; Phosphoethanolamine/phosphocholine phosphatase (Homo sapiens), Q8TCT1; 1.1% of 290,000 active; inhibition, % at 13.3 µM; in the data active means inhibition above about 60%
rCAG bind conf: small molecules binding CAG repeat RNA – biochemical, fluorescence, confirmation | r(CAG) RNA repeat, TO-PRO-1 dye displacement fluorescence | AID 652065, 2013 | 70% of 4,300 active | shares compounds with rCAG RNA binder | inhibition, % at 3 µM;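 active means inhibition above a per-plate cutoff, the mean inhibition of sample wells plus 3 SD, cut at about 35% in these data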;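 further: loss of TO-PRO-1 fluorescence as compound displaces dye from 1x1 AA loop RNA; 0% = DMSO only wells and 100% = 100 µM mitoxantrone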
DNA CAG counter: displacement of TO-PRO-1 from CAG DNA duplex, counter-screen for rCAG RNA repeat binder project, biochemical, fluorescence, TO-PRO-1 dye, d(CAG) DNA oligo; inhibition, % at 3 µM; AID 652068, 2013; shares compounds with rCAG RNA binder; 94% of 4,300 active; d(CAG) DNA oligo TO-PRO-1 dye displacement;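 active means inhibition above its plate's cutoff, the mean test-well inhibition plus 3 SD, cut at about 4.8% in these data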;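 further: 0% = DNA dye mix with DMSO and 100% = 100 µM mitoxantrone; hits displace the dye from DNA and so lower well fluorescence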
The depositor's hits bear a star. Hits are enriched below; roughly 5.4% of the tested compounds scored in any of these assays.

For Cc1cc(C)cc(C(=O)OCCN2CCN(C3CN(Cc4cn(Cc5ccccc5F)nn4)S(=O)(=O)C3)CC2)c1 (configuration not stated) the results were rCAG RNA binder 2.9.
COc1ccc2nc(N3C(=O)C(O)=C(C(=O)c4ccco4)C3c3ccccc3OC)sc2c1 (configuration not stated) was read as A3G deaminase -4.7, aDG glyco act 0.1, rCAG RNA binder 39.4*, ALR inh 0.3, APOBEC3A inh -5.5, PHOSPHO1 block 22.3, rCAG bind conf 56.9* and DNA CAG counter 21.0*.
`CCCCOCCCNC(=O)C[C@@H]1C(=O)N(CCc2ccc(Cl)cc2)C2=CCCCC[C@]21C(=O)OC` gave rCAG RNA binder 1.2.
CNC(=O)c1cc2c(cn1)[nH]c1ccccc12 was read as A3G deaminase -2.5, aDG glyco act 0.2, rCAG RNA binder 1.6, ALR inh -4.3 and APOBEC3A inh 2.0.
COc1ccc(S(=O)(=O)Nc2c(C(=O)O)[nH]c3ccccc23)c(OC)c1 was read as A3G deaminase -2.8, aDG glyco act -0.1, rCAG RNA binder 35.6*, ALR inh inconclusive, APOBEC3A inh 0.3, PHOSPHO1 block -1.5, rCAG bind conf 18.9 and DNA CAG counter 4.3.
Screening Cc1ccc(S(=O)(=O)N(C)C[C@@H]2OCCCC[C@H](C)Oc3ccc(NC(=O)Nc4ccc(F)cc4)cc3C(=O)N([C@H](C)CO)C[C@H]2C)cc1 returned aDG glyco act -0.3 and rCAG RNA binder 13.5.
Screening CCOc1ccc(S(=O)(=O)Nc2ccccc2C(=O)N/N=C/c2c(OC)ccc3ccccc23)cc1 returned A3G deaminase -7.5, aDG glyco act -0.1, rCAG RNA binder 61.5*, ALR inh -14.0, APOBEC3A inh -0.3, PHOSPHO1 block 6.6, rCAG bind conf 41.7* and DNA CAG counter 18.7*.
For O=C(Nc1cccc(C(F)(F)F)c1)OC1CC2CC1[C@H]1CCCCN1[C@H]2Cc1ccccc1 (some centres not stated) the results were rCAG RNA binder 8.7.
O=C(Nc1ccccc1Oc1ccccc1)NC1CCCCN(Cc2ccc(Cl)cc2)C1=O (configuration not stated) was read as rCAG RNA binder 8.9.
`Cc1cc(C)cc(NS(=O)(=O)CCCS(=O)(=O)Nc2cc(C)cc(C)c2)c1` gave aDG glyco act 0.2 and rCAG RNA binder 5.3.
`COc1cc(/C=C/C(=O)O)cc(S(=O)(=O)Nc2cc(C(F)(F)F)ccc2N2CCOCC2)c1OC` gave A3G deaminase -4.4, aDG glyco act -0.3, rCAG RNA binder 41.0*, ALR inh -0.4, APOBEC3A inh -1.6, rCAG bind conf 33.2 and DNA CAG counter 5.8*.
Cc1c(C(=O)NNC(=O)c2ccccc2O)oc2ccc(Br)cc12 was read as aDG glyco act 0.2, rCAG RNA binder 39.8*, ALR inh 3.6, rCAG bind conf 39.0* and DNA CAG counter 21.0*.
`COc1cccc(/C=C2\SC(=S)N(C(C(=O)O)c3ccccc3)C2=O)c1OC` (configuration not stated) gave A3G deaminase -1.8, aDG glyco act 0.0, rCAG RNA binder 63.3*, ALR inh 39.9, APOBEC3A inh -6.1, PHOSPHO1 block -14.0, rCAG bind conf 63.0* and DNA CAG counter 24.7*.
